Reference: PubChem BioAssay (NCI)
The panel holds about 83,000 compounds, 20% with a hit somewhere; the sample as a whole holds those more often.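 Testing used 96-well plates and a 48-hour single-concentration exposure. Example: -40 means 40% of the starting cells died.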 Active and inactive are the calls of the source. Rule for the calls: active = growth percent below 10; inactive = the rest.

Legend:
Assay in all cases: NCI-60 one-dose screen, 48 h (100 = growth as untreated, 0 = no growth, -100 = all killed)
Details in all cases: 10 µM unless noted
SR leukemia = test system: SR leukemia
RPMI-8226 leukemia = test system: RPMI-8226 leukemia
OVCAR-8 ovarian = test system: OVCAR-8 ovarian
OVCAR-5 ovarian = test system: OVCAR-5 ovarian
OVCAR-4 ovarian = test system: OVCAR-4 ovarian
SK-OV-3 ovarian = test system: SK-OV-3 ovarian
IGROV1 ovarian = test system: IGROV1 ovarian
OVCAR-3 ovarian = test system: OVCAR-3 ovarian
HS 578T breast = test system: HS 578T breast
NCI/ADR-RES ovarian = test system: NCI/ADR-RES ovarian
T-47D breast = test system: T-47D breast
BT-549 breast = test system: BT-549 breast
MDA-MB-435 melanoma = test system: MDA-MB-435 melanoma
SW-620 colon = test system: SW-620 colon
MCF7 breast = test system: MCF7 breast
HCT-116 colon = test system: HCT-116 colon
HCC-2998 colon = test system: HCC-2998 colon
KM12 colon = test system: KM12 colon

Measured: growth

Cc1cc(C)n(C(=O)c2sc(=S)n(-c3ccccc3)c2N=Nc2c(N)n[nH]c2N)n1
inactive: SR leukemia 86.4% | RPMI-8226 leukemia 108% | OVCAR-8 ovarian 101% | OVCAR-5 ovarian 101% | OVCAR-4 ovarian 115% | SK-OV-3 ovarian 109% | IGROV1 ovarian 99.8% | OVCAR-3 ovarian 119% | HS 578T breast 113% | NCI/ADR-RES ovarian 115% | T-47D breast 117% | BT-549 breast 107% | MDA-MB-435 melanoma 104% | SW-620 colon 102% | MCF7 breast 96.7% | HCT-116 colon 100% | HCC-2998 colon 110% | KM12 colon 107%

NS(=O)(=O)c1ccc(-n2cc(CN3CCCCC3)nn2)cc1
inactive: SR leukemia 93.7% | RPMI-8226 leukemia 107% | OVCAR-8 ovarian 105% | OVCAR-5 ovarian 105% | OVCAR-4 ovarian 105% | SK-OV-3 ovarian 122% | IGROV1 ovarian 104% | OVCAR-3 ovarian 113% | HS 578T breast 100% | NCI/ADR-RES ovarian 109% | T-47D breast 110% | BT-549 breast 108% | MDA-MB-435 melanoma 106% | SW-620 colon 106% | MCF7 breast 96.9% | HCT-116 colon 107% | HCC-2998 colon 106%

CCOC(=O)c1c(NC(=O)c2ccccc2C(F)(F)F)sc2c1CCC(=O)C2
inactive: SR leukemia 24.2% | OVCAR-8 ovarian 37.9% | OVCAR-5 ovarian 21% | OVCAR-4 ovarian 16.7% | SK-OV-3 ovarian 99.7% | IGROV1 ovarian 29% | OVCAR-3 ovarian 12.4% | HS 578T breast 36.3% | NCI/ADR-RES ovarian 10.7% | T-47D breast 15% | BT-549 breast 11.1% | MDA-MB-435 melanoma 72.6% | SW-620 colon 14.9% | MCF7 breast 78.5% | HCT-116 colon 11% | HCC-2998 colon 65.2%
active: RPMI-8226 leukemia -6.12%

O=C(CNc1nc(-c2cccc([N+](=O)[O-])c2)cs1)Nc1cccc([N+](=O)[O-])c1
inactive: BT-549 breast 15.2%
active: SR leukemia 2.66% | RPMI-8226 leukemia -18.8% | OVCAR-8 ovarian -3.29% | OVCAR-5 ovarian -12.9% | OVCAR-4 ovarian 5.36% | SK-OV-3 ovarian -23.9% | IGROV1 ovarian -28.3% | OVCAR-3 ovarian 5.33% | HS 578T breast -11.8% | NCI/ADR-RES ovarian -11.4% | T-47D breast -5.2% | MDA-MB-435 melanoma -15.5% | SW-620 colon 1.81% | MCF7 breast -1.07% | HCT-116 colon -8.55% | HCC-2998 colon -55.9% | KM12 colon 4.12%

CCOc1ccc(NC2=C(Cl)C(=O)c3nc(C)ccc3C2=O)cc1
active: SR leukemia -27.4% | RPMI-8226 leukemia -19.3% | OVCAR-8 ovarian 1.03% | OVCAR-4 ovarian -97.5% | IGROV1 ovarian -82.4% | OVCAR-3 ovarian -97.2% | NCI/ADR-RES ovarian -15.6% | T-47D breast -43.8% | MDA-MB-435 melanoma -83.7% | SW-620 colon -55.3% | MCF7 breast -67% | HCT-116 colon -83.6% | HCC-2998 colon -55.7%
inactive: OVCAR-5 ovarian 54.8% | SK-OV-3 ovarian 79.8% | HS 578T breast 49% | BT-549 breast 46.5%

O=C(CSc1nnc(-c2ccc3nc(-c4ccccc4)[nH]c3c2)o1)Nc1ccc(C(=O)/C=C/c2ccccc2)cc1
inactive: SR leukemia 111% | RPMI-8226 leukemia 94.3% | OVCAR-8 ovarian 100% | OVCAR-5 ovarian 118% | OVCAR-4 ovarian 100% | SK-OV-3 ovarian 109% | IGROV1 ovarian 95.8% | OVCAR-3 ovarian 116% | HS 578T breast 103% | NCI/ADR-RES ovarian 105% | T-47D breast 98.6% | BT-549 breast 96.8% | MDA-MB-435 melanoma 101% | SW-620 colon 116% | MCF7 breast 87.6% | HCT-116 colon 97% | HCC-2998 colon 106%

CC(C)(C)c1ccc(C(=O)Nc2sc3c(c2C(N)=O)CC/C(=N\O)C3)cc1
active: SR leukemia 6.35% | RPMI-8226 leukemia -16.7% | T-47D breast 1.45% | MCF7 breast 5.51% | KM12 colon 6.97%
inactive: OVCAR-8 ovarian 15.8% | OVCAR-5 ovarian 26.6% | OVCAR-4 ovarian 10% | SK-OV-3 ovarian 35.1% | IGROV1 ovarian 27.6% | OVCAR-3 ovarian 12.6% | HS 578T breast 38.7% | NCI/ADR-RES ovarian 11.7% | BT-549 breast 16.2% | MDA-MB-435 melanoma 13.6% | SW-620 colon 17.6% | HCT-116 colon 10.5% | HCC-2998 colon 34.3%

CCO/C=N/C1=C(C#N)C(c2ccc(Cl)cc2)c2sc3c(CC)cccc3c2O1 (stereo unspecified)
active: RPMI-8226 leukemia 9.39% | OVCAR-3 ovarian -20.5% | MDA-MB-435 melanoma -43.2%
inactive: SR leukemia 18% | OVCAR-8 ovarian 28.5% | OVCAR-5 ovarian 36.9% | OVCAR-4 ovarian 76.5% | SK-OV-3 ovarian 58.2% | IGROV1 ovarian 23% | HS 578T breast 18.4% | NCI/ADR-RES ovarian 14.9% | T-47D breast 26.9% | BT-549 breast 59.6% | SW-620 colon 32.3% | MCF7 breast 16.2% | HCT-116 colon 23.1% | HCC-2998 colon 23.6%

NC(N)=Nc1ccc(Nc2cccc(Oc3ccc(Cl)c(C(F)(F)F)c3)c2)cn1
inactive: OVCAR-8 ovarian 27.4% | OVCAR-5 ovarian 58.1% | OVCAR-4 ovarian 39.8% | SK-OV-3 ovarian 56.3% | IGROV1 ovarian 22.6% | HS 578T breast 45.4% | NCI/ADR-RES ovarian 80.5% | T-47D breast 23.7% | BT-549 breast 76.2% | MDA-MB-435 melanoma 18.3%
active: SR leukemia -49.9% | RPMI-8226 leukemia -40.8% | OVCAR-3 ovarian -55% | SW-620 colon -60.5% | MCF7 breast -11.2% | HCT-116 colon -72.9% | HCC-2998 colon -33.1%
